From PubChem BioAssay (NCI)
Compounds without any hit were thinned out: in the full panel of roughly 79,000, 15% have a hit. Active and inactive are the calls of the source. Cut-off read from the data, not from the text of the source: active = growth inhibition above about 70%; inactive = the rest.

Experiments:
[1] = NCI Yeast Anticancer Drug Screen. Data for the rad50 strain (AID 155);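 note: 0% = growth of vehicle-only cultures of the same strain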; settings: S. cerevisiae rad50 strain growth inhibition; at 50.0 µM; stronger effect = higher value
Summary of the method: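 Genetically altered yeast (DNA repair pathway); compound treatment; growth inhibition vs vehicle ctrl.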

[2] = NCI Yeast Anticancer Drug Screen. Data for the mec2-1 strain (AID 157); settings: S. cerevisiae mec2-1 strain, at 50.0 µM, stronger effect = higher value
Summary of the method: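 Mutant yeast (mec2-1) grown with compound; growth inhibition relative to vehicle control reported.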

[3] = NCI Yeast Anticancer Drug Screen. Data for the sgs1 mgt1 strain (AID 161);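 note: 0% = growth of cultures given vehicle only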; settings: S. cerevisiae sgs1 mgt1 strain, at 50.0 µM, stronger effect = higher value
Summary of the method: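 Percent growth inhibition was derived by comparing compound-exposed mutant yeast with vehicle-exposed cultures. The strain carries alterations in DNA damage repair.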

[4] = NCI Yeast Anticancer Drug Screen. Data for the cln2 rad14 strain (AID 165);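 note: 0% = growth equal to vehicle treated cultures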; settings: S. cerevisiae cln2 rad14 strain, at 50.0 µM, stronger effect = higher value
Summary of the method: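 Readout is yeast growth inhibition versus vehicle-treated controls, using a strain with cln2 and rad14 alterations exposed to compound.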

[5] = NCI Yeast Anticancer Drug Screen. Data for the bub3 strain (AID 167); settings: S. cerevisiae bub3 mutant strain, at 50.0 µM, stronger effect = higher value
Summary of the method: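 Yeast carrying a defined mutation is treated with each compound, and growth is compared with that of vehicle-exposed cells to give inhibition.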

[6] = NCI Yeast Anticancer Drug Screen. Data for the mlh1 rad18 strain (AID 175); settings: S. cerevisiae mlh1 rad18 strain growth inhibition; at 50.0 µM; stronger effect = higher value
Summary of the method: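 Genetically defined yeast (DNA repair-deficient) exposed to compounds; growth inhibition determined relative to vehicle.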

Measured: growth inhibition

O=[N+]([O-])c1ccc(Cl)c2cccnc12
inactive: [1] 27.2% | [2] -7.65% | [3] -0.15% | [4] 7.3% | [5] 0.45% | [6] 50.4%

CC(=O)Oc1cccc(CN2CCc3ccccc3C2)c1
inactive: [1] -3.05% | [2] -7.95% | [3] 1.55% | [4] -31.2% | [5] 8.8% | [6] -24.1%

C/C(=N\N)C1C(=O)c2ccccc2C1=O
inactive: [1] 6.1% | [2] 5.05% | [3] 13.7% | [4] 20.8% | [5] 8.8% | [6] 11.3%

CCCCOC(=O)c1ccc(OC(=O)Nc2cccc(Cl)c2)cc1
active: [5] 70.7%
inactive: [1] 13.2% | [2] 2.3% | [3] 6.15% | [4] 12.2% | [6] 30.1%

CC(=O)NCCC1CN(C(=O)/C=C/I)c2ccccc21 (configuration not stated)
inactive: [1] -8.4% | [2] 30.4% | [3] 4.55% | [4] 37.7% | [5] 24.6% | [6] -17.4%

O=c1[nH]c2c(Cl)c(Cl)cc(Cl)c2o1
inactive: [1] 51.1% | [2] 6.4% | [3] 23.9% | [4] 48.2% | [5] 13.6% | [6] 43.6%

COc1cc(OC)c(N=Nc2c(O)n(C)c(=O)n(C)c2=O)cc1Cl
inactive: [1] 6.45% | [2] -17.8% | [3] 14.6% | [4] 3.85% | [5] 10.6% | [6] 1%

O=C(Cc1ccccc1)NN1C(=O)C(Cl)C1c1cc(Br)ccc1O (configuration not stated)
inactive: [1] 21% | [2] 30.1% | [3] 29.6% | [4] -20.6% | [5] 25.2% | [6] 15.6%

CC(C)(C)OC(=O)Cn1ncn(NC(=O)Cc2ccccc2)c1=S
inactive: [1] -27.6% | [2] -23.9% | [3] 1.05% | [4] -37.2% | [5] -33.5% | [6] -15.7%

CCCCCCCCCCCCCCCC(=O)OCC1OC(n2ccc(N)nc2=O)C(O)C1O (configuration not stated)
inactive: [1] -1.2% | [2] -10.3% | [3] 3.2% | [4] 8.2% | [5] 4.1% | [6] -2.8%

O=C(NCCN1CCCCC1)c1cccc(I)c1
inactive: [1] 2.45% | [2] -4.85% | [3] 15.5% | [4] 28.3% | [5] 8.15% | [6] 16%

CC(=O)CC(=O)Nc1ccccc1Cl
inactive: [1] 19.4% | [2] -4.6% | [3] 24.2% | [4] -5.75% | [5] -4.9% | [6] 16.4%

Clc1ccc(-c2nc(CSc3ccccn3)cs2)cc1
inactive: [1] 13.7% | [2] -12.4% | [3] 49.5% | [4] -22.2% | [5] 28.9% | [6] -6.8%

Cc1ccc(C)c(NC(=S)Nc2ccccc2)c1
inactive: [1] 0.8% | [2] -9% | [3] 3.5% | [4] -24.6% | [5] 54% | [6] 1.7%

O=C(O)CCCCC(=O)c1cc(O)ccc1O
inactive: [1] 15.3% | [2] 10.1% | [3] 2.55% | [4] -53.3% | [5] -15.3% | [6] -3.45%

Cc1[nH]n(C2=NCCN2)c(=O)c1Cc1ccccc1
inactive: [1] 4.6% | [2] -6.95% | [3] -24.2% | [4] -26.3% | [5] -10.6% | [6] -61.6%

O=C1c2ccccc2-c2nc(-c3cccs3)cc3c2c1nc1ccccc13
inactive: [1] 41.2% | [2] 21.4% | [3] 29.1% | [4] 21.9% | [5] 25% | [6] 36.2%

COc1cc(/C=C2\SC(=S)N(C=C3C(=O)NC(=O)NC3=O)C2=O)cc(OC)c1OC
inactive: [1] 7.5% | [2] -0.75% | [3] 19.1% | [4] 11.8% | [5] 7% | [6] 5.65%

CCOC(=O)c1ccc(NC(NC(=O)CC)(C(F)(F)F)C(F)(F)F)cc1
inactive: [1] -26.6% | [2] -20.4% | [3] -69.2% | [4] -19.1% | [5] -8.9% | [6] -54%

COC(=O)c1c2c(cc3c1CC1(Cc4ccccc4C1=O)C3)CCC2 (configuration not stated)
inactive: [1] -23.2% | [2] 5.2% | [3] 14.2% | [4] -17.1% | [5] 9.4% | [6] -39.9%

O=C(OCc1ccccc1CN1CCCC1)c1ccc(Br)cc1
inactive: [1] 11% | [2] -6.05% | [3] -9.9% | [4] -16.9% | [5] 20.1% | [6] -17.9%

CCC1(C)OCC(CCCCO)O1 (configuration not stated)
inactive: [1] -16.2% | [2] -14.9% | [3] -9.4% | [4] -34.9% | [5] -11.4% | [6] 14.3%

COc1ccc(O)c(/C=N/NC(N)=S)c1
inactive: [1] 23.8% | [2] -24.8% | [3] -4.45% | [4] -115% | [5] -24.8% | [6] -11.4%

COc1ccc(Nc2nc3c(N)cc(C(F)(F)F)cc3nc2-c2ccccc2)cc1OC
inactive: [1] 0.5% | [2] 0.95% | [3] -22.6% | [4] -6.8% | [5] -18.6% | [6] -7.1%

CC(=O)Oc1cc(OC(C)=O)c(OC(C)=O)c2c1CCCC2
inactive: [1] 6.45% | [2] 14.8% | [3] 6.65% | [4] -91.1% | [5] 16.4% | [6] 56.7%

CCOC(=O)/C(=C\c1ccnc2ccccc12)P(=O)(OCC)OCC
inactive: [1] 11.7% | [2] 4% | [3] 15.4% | [4] 11.1% | [5] 10.3% | [6] 23.1%

Nc1cccc(N=[N+]([O-])c2cccc(N)c2)c1
inactive: [1] 18.9% | [2] 8.05% | [3] -10.5% | [4] -22.1% | [5] 12.2% | [6] 27.6%

NC(=S)N/N=C/c1ccc(Cl)cc1Cl
inactive: [1] 65.7% | [2] 42.5% | [3] 35.9% | [4] 28.3% | [5] 45.2% | [6] 38.7%

CC(C)=NNc1snnc1C(N)=O
inactive: [1] 13.2% | [2] 26.9% | [3] 13.3% | [4] -2% | [5] -13.2% | [6] 28.4%

COC(=O)C(C(=O)C(=O)Nc1ccc(Br)cc1)c1nc2ccc(Cl)cc2[nH]c1=O (configuration not stated)
inactive: [1] -11% | [2] -5.1% | [3] 21.9% | [4] 7.05% | [5] -1.55% | [6] 2.8%

c1ccc2c(-c3ccncc3)c3ccccc3cc2c1
inactive: [1] 20.8% | [2] 2.6% | [3] 9.45% | [4] 0.45% | [5] 6.5% | [6] 20.3%

CCNc1nc(C)nc2c1cnn2-c1ccccc1
inactive: [1] -16.1% | [2] -12.6% | [3] -6.75% | [4] -56.5% | [5] -4.8% | [6] -9.75%

CCCCCc1cc(O)cc2c1Oc1cc(O)cc(C(=O)CCCC)c1C(=O)O2
inactive: [1] 4% | [2] -17.2% | [3] 8.6% | [4] -9.9% | [5] -9.4% | [6] -14.2%

[O-][n+]1cccc(CO)c1
inactive: [1] -17.9% | [2] -47.9% | [3] -25.1% | [4] 6.05% | [5] -15% | [6] -4.35%

Cc1ccc(N/N=c2\c3nc4ccccc4nc2n(-c2ccccc2C)c(=S)n3-c2ccc(C)cc2)cc1
inactive: [1] -19.6% | [2] -14.3% | [3] 1.15% | [4] -18.7% | [5] 0.8% | [6] -29.5%

NC(=O)CN(CC(N)=O)C(N)=O
inactive: [1] -14.6% | [2] -18% | [3] -20.2% | [4] 5.15% | [5] -10.3% | [6] -23.6%

CC(C)(C)OC(=O)C1/C(=C/CO)CN1C(=O)OC(C)(C)C (configuration not stated)
inactive: [1] -17.9% | [2] -36.2% | [3] -12.2% | [4] 7.4% | [5] -12.1% | [6] -28.9%

CS(=O)(=O)OC1COCC1OS(C)(=O)=O (configuration not stated)
inactive: [1] 8% | [2] 6.15% | [3] 9.05% | [4] -0.8% | [5] -5.3% | [6] -6.1%

O=c1[nH]c2cc(Cl)ccc2nc1/C(=N\O)C(O)c1ccc(Cl)cc1Cl (configuration not stated)
inactive: [1] -9.9% | [2] -24.4% | [3] -0.35% | [4] 20.6% | [5] -5.6% | [6] -13.2%

COC(=O)Cc1ccccc1-n1nccc1S(C)=O (configuration not stated)
inactive: [1] 10.2% | [2] -5.05% | [3] 14.3% | [4] -7.65% | [5] 8.6% | [6] 7.45%

CCc1ccccc1NC(=O)CCl
inactive: [1] 9.15% | [2] 0.3% | [3] -0.35% | [4] 17.6% | [5] -3.1% | [6] 2.75%

O=C(Nc1ccccc1)/C(N=Nc1ccccc1)=N\Nc1ccccc1
inactive: [1] -12.6% | [2] -16.1% | [3] -10.4% | [4] -28.4% | [5] 6.6% | [6] 19.8%
